# Tau ThT inhib: tau fibrillization inhibition (ThT binding). P10636. recombinant tau K18 P301L, heparin-induced fibrillization, ThT fluorescence. Potency, µM (highest dose often 57.4 µM), inactives show at the highest dose activity, negative = inhibition, actives largely listed as inhibitors. 270,000 compounds, 2.1% hits. AID 1460; note: nearly all actives have a fitted effect of over 55% in size
# Target sequence (P10636 561-689 P618L limits assumed): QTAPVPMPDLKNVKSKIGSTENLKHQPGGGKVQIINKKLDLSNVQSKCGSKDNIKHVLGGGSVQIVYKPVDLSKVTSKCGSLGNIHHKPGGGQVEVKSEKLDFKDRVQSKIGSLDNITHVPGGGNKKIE
#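 ThT emission at 510 nm, taken 1 hr after adding 30 uM dye, quantifies aggregates formed when 20 uM heparin acts on human tau K18 P301L for 6 hr at 37 C.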
# Tau fibril FP: blocks human tau fibril formation measured by polarization; P10636; K18 P301L tau heparin fibrillization, Alexa594 FP, 6 h; Potency, µM (doses to about 57.7 µM), inactives show at the highest dose activity, negative = inhibition, most hits filed as inhibitors; 280,000 compounds, 0.39% hits; note: nearly all actives have a fitted effect of over 55% in size
#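 Quantitative HTS format: compounds meet 15 uM recombinant K18 P301L tau and Alexa 594-tau tracer in 100 mM sodium acetate pH 7; 20 uM heparin triggers fibrillization at 37 C over 6 hr; FP gives the signal.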
# ALDH1A1 inh: ALDH1A1 (human) enzyme inhibition | P00352 | Purified ALDH1A1, NADH fluorescence, propionaldehyde substrate | Potency, µM (titrated, usually from 75.3 µM), without a hit: at the highest dose activity, negative = inhibition, most hits filed as inhibitors | 220,000 compounds, 7.3% hits | AID 1030; active = well fitted inhibition curve with a large enough effect, not every such curve was filed as active; inconclusive = small, poorly fitted or top-dose-only effect, or another doubt; inactive = no such curve, though single readings can be large or run the other way;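 note: plate controls were no enzyme wells and a reference inhibitor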
# NPSR antag: antagonists of human neuropeptide S receptor cAMP signaling. 220,000 compounds, 1% hits. Potency, µM (series often up to 38.3 µM), for inactives: top-dose activity change, negative = inhibition, most hits filed as inhibitors. CHO-NPSR cells, cAMP TR-FRET, antagonist mode; note: nearly all actives have a fitted effect of over 50% in size
# Tau fluor counter: counter-screen for tau fibril formation inhibitors; tau K18 P301L Alexa594 fluorescence, heparin fibrillization; 280,000 compounds, 0.93% hits; Potency, µM (highest dose often 57.7 µM), for inactives: at the highest dose activity change, negative = decrease; note: nearly all actives have a fitted effect of over 55% in size
#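 Human tau K18 P301L (15 uM unlabeled, 0.24 uM Alexa 594-labeled) in 100 mM sodium acetate pH 7 with 20 uM heparin, 6 hr at 37 C. ThT 30 uM added, 1 hr ambient; Alexa 594 FP and total fluorescence read at 555/632 nm.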
# HPGD block: blocks human HPGD enzyme activity | P15428 | purified HPGD, NADH fluorescence kinetic, PGE2 substrate | Potency, µM, without a hit: at the top dose activity change, negative = inhibition, usual class: inhibitors | 150,000 compounds, 4.3% hits | AID 894; active = well fitted inhibition curve with a large enough effect, not every such curve was filed as active; inconclusive = small, poorly fitted or top-dose-only effect, or another doubt; inactive = no such curve, though single readings can be large or run the other way
# Target sequence (P15428 whole entry, looked up): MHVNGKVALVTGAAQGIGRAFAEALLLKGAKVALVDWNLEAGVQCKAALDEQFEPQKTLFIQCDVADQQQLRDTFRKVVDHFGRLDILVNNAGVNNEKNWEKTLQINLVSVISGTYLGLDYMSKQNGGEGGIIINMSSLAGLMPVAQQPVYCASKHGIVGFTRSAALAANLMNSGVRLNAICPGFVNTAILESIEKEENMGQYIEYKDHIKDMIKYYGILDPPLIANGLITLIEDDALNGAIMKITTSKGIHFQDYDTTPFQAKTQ
#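 NADH formation kinetics: reaction with 30 uM PGE2 and 1 mM NAD+ (final), 20 nM enzyme, Tris-HCl pH 8 with Tween 20, after 15 min compound preincubation at room temperature. Fluorescence change, last versus first of five reads.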
# * = called active by the depositor; ? = inconclusive; . = not tested or not shown; [ ] = remark or other dose. Rows were chosen to be rich in hits. Some 9.5% of all compounds tested hit in one or more screens of this group. Unless noted, calls come from the whole dose curve; as a rule, active = well fitted curve in the direction sought with a large enough effect; inconclusive = small, poorly fitted or top-dose-only effect, or another doubt; inactive = no such curve, though single readings can be large; an effect the other way counts as inactive or inconclusive. Unless noted, % is set by controls: 0 for no effect and ±100 for the full control effect; potency is the fitted concentration of half-maximal effect.
SMILES,Tau ThT inhib,Tau fibril FP,ALDH1A1 inh,NPSR antag,Tau fluor counter,HPGD block
COc1cccc(Nc2nc(-c3cccc(N4C(=O)c5ccccc5C4=O)c3)cs2)c1,?,?,-16.5%,-17.1%[46.1 µM],7.94µM*[quencher],-14.8%
CCn1c(SCC(=O)NCC2CCCO2)nnc1-c1c[nH]c2ccccc12 (stereo not given),6.7%,-1.7%,-19.3%,1.6%[46.1 µM],1.5%,31.6µM*
O=C(CSc1nc(-c2ccccc2)no1)N1CCCCC1,-14.9%,-1.8%,.,.,-19.9%,.
CCCOc1c(Br)cc(C(N)=O)cc1OCC,-3.3%,-8.5%,8.7%,-3.5%,-6.9%,.
CN(C)S(=O)(=O)c1ccc2c(c1)nc(CCC(=O)NCC1CCCCC1)n2C,3.8%,2.8%,?,-3.6%[46.1 µM],2.6%,-1.7%
O=C(/C=C/c1ccco1)N1CCN(c2ccccc2)CC1,-13.0%,0.5%,?,-3.0%,8.2%,0.5%
Cc1ccc(N=Cc2ccc(N(C)C)cc2)cc1,-10.5%,6.1%,0.562µM*,-5.7%[46.1 µM],-10.3%,-15.3%
O=C(C1=C(c2ccccc2)C(=O)c2ccccc2C1=O)c1ccccc1,-0.6%,4.5%,?,?,-0.4%,-20.9%
O=[N+]([O-])c1ccc(Sc2cccc3cccnc23)c([N+](=O)[O-])c1,?,-6.4%,0.1%,3.16µM*,?,-20.6%
CCOc1ccc(C(c2c(O)cc(C)n(Cc3ccco3)c2=O)N2CCCCC2)cc1 (stereo not given),?,-14.2%,.,.,-12.4%,.
Cc1ccc(C)c(N2C(=O)c3ccc(C(=O)OCC(=O)c4c(N)n(C)c(=O)n(C)c4=O)cc3C2=O)c1,0.5%,2.4%,20µM*,11.7%,-5.8%,-19.4%
O=[N+]([O-])c1ccccc1-c1cc(-c2ccccc2O)n[nH]1,15.8%,-2.4%,?,-13.4%,12.8%,12.6µM*
O=C(c1ccc(S(=O)(=O)N2CCCC2)cc1)N1CCC(CN2C(=O)c3cccc4cccc(c34)C2=O)CC1,-17.2%,8.9%,.,10µM*,-21.4%,.
Cc1ccccc1-n1nnnc1-c1ccccc1,-10.3%,-4.0%,4.47µM*,-1.2%[46.1 µM],-5.1%,-12.8%
Nc1nn(-c2ccccc2)c(N)c1N=Nc1ccccc1,5.01µM*,3.9%,5.4%,-12.6%,-27.6%,-20.4%
COc1ccc(NC(=O)N2CCc3nc(-c4ccc(OC)cc4C)c4c(c3C2)CO[C@@H](c2ccccc2)C4)cc1,-4.5%[11.5 µM],7.4%[11.6 µM],3.98µM*,.,-5.4%[11.6 µM],-5.9%
CCC(C)c1ccc(O)c(NC(=O)c2cccnc2)c1 (stereo not given),-7.7%,-3.8%,11.2µM*,-17.1%[46.1 µM],-19.3%,-9.6%
CSc1ccc(NC(N)=S)cc1,1.2%,-3.3%,0.0%,17.0%,1.2%,.
CCC1S/C(=N/C(=O)NC2CCCCC2)NC1=O (stereo not given),-6.6%,-12.0%,-2.7%,-1.3%[46.1 µM],-8.1%,-13.6%
CCN(C(=O)CN1C(=O)COc2ccc(S(=O)(=O)N3CCOCC3)cc21)c1cccc(C)c1,-1.6%,0.8%,.,.,-4.0%,.
CC(C)c1ccc(S(=O)(=O)Nc2ccc3oc4c(c3c2)C(=O)CC(C)(C)C4)cc1,-0.4%,-8.7%,.,.,-4.9%,.
COc1cccc(CN2CCN(Cc3cc(OC)c(OC)cc3[N+](=O)[O-])CC2)c1,-5.2%,2.2%,25.1µM*,-9.6%[46.1 µM],-4.3%,2.2%
CCCSC1=N/C(=C\c2ccsc2)C(=O)S1,-13.3%,-7.7%,-0.3%,-28.1%[46.1 µM],-11.0%,-5.0%
CC(C)C[C@@H](CC(=O)N[C@H](CC(=O)N[C@@H]1CCCC[C@H]1C(=O)N[C@H](CC(=O)N[C@@H](CCC(=O)O)CC(=O)O)Cc1ccccc1)C(C)C)NC(=O)[C@@H]1CCCC[C@H]1N,-11.5%,-2.6%,-6.2%,.,-11.8%,0.3%
O=C(NCc1ccc2c(c1)OCO2)c1cccc(F)c1,-3.5%,2.8%,-1.2%,0.4%[7.67 µM],-12.0%,15.8µM*
CC1=NN(c2ccccc2)C(=O)C1/C=C1/NC(=S)NC1=O (stereo not given),.,9.7%,.,1.1%,10.9%,.

# Assay outcomes deposited in PubChem BioAssay by National Center for Advancing Translational Sciences (NCATS).
